# Rows were chosen to be rich in hits. Some 20% of all compounds tested hit in one or more screens of this group.
# Pf growth 48h – inhibits P. falciparum growth in the first generation, 48 h; P. falciparum luciferase growth in erythrocytes, 48 h; Potency, µM (highest dose often 28.7 µM), inactives show at the highest dose activity change, negative = inhibition, hits mostly inhibitors; hit rate 5.9% among 310,000; AID 504832; further: potency means the concentration at half of the fitted maximal effect; on the % scale 0 is the no-effect control and ±100 the full control effect
#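 Luminescence readout; reporter = integrated firefly luciferase in P. falciparum. RBC culture at 2% hematocrit, 0.1% parasitemia final, 37 C/5% CO2; decreased signal taken as growth inhibition.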
# Shiga toxin inh – blocks Shiga toxin action in Vero cells. Vero cells, Shiga toxin protein synthesis inhibition reporter. AID 2315. inhibition, % at 38.7 µM. hit rate 9.2% among 290,000; in the data active means inhibition mostly above about 28%, no sharp cut-off; inactive means mostly below about 43%; further: 0% is about no effect
# Cycloheximide cs – counter-screen hit for Shiga toxin inhibitors, cycloheximide; cell reporter, cycloheximide protein synthesis inhibition counterscreen; max response, %; hit rate 12% among 300,000; in the data active means max response mostly above about 13%, no sharp cut-off; inactive means mostly below about 14%; further: read at 38.3 µM for the half of the compounds with a filed dose; 0% is about no effect
# Pf growth 96h – inhibits malaria parasite growth, 96 h | AID 504834 | hit rate 6.9% among 320,000 | P. falciparum luciferase reporter growth, 96 h | Potency, µM (highest dose often 28.7 µM), for the others: at the highest dose activity change, negative = inhibition, most hits filed as inhibitors; further: potency means the concentration at half of the fitted maximal effect; on the % scale 0 is the no-effect control and ±100 the full control effect
#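 96 h incubation, 37 C, 5% CO2, of luciferase-reporter P. falciparum-infected RBCs (2% hematocrit, 0.05% parasitemia final) with test compounds; endpoint luminescence.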
# HCMV inh – human cytomegalovirus inhibition; HFF cells, HCMV-luciferase reporter, 72 h; active compounds read low; activity change, negative = inhibition, % at 57.5 µM; hit rate 4.5% among 410,000; in the data active means activity change below about -60%; inconclusive means no clear call, values can overlap the other calls; inactive means above about -39%; further: on the % scale 0 is the no-effect control and ±100 the full control effect
#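 Two-dose cell screen: HFF monolayers treated with compounds and infected with luciferase-expressing HCMV at 1 PFU/cell, 72 h at 37C, then lysed for luciferase measurement.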
# Active calls of the source: *; ? = inconclusive; nt = not tested or not shown. Unless noted, the call rests on the fitted dose curve; in most records, active means well fitted inhibition curve with a large enough effect; inconclusive means small, poorly fitted or top-dose-only effect, or another doubt; inactive means no such curve, though single readings can be large or run the other way.
SMILES,Pf growth 48h,Shiga toxin inh,Cycloheximide cs,Pf growth 96h,HCMV inh
CCOC(=O)c1cccc(NC(=O)C(CC(C)C)N2Cc3ccccc3C2=O)c1 (stereo unspecified),nt,nt,nt,nt,-3
Cc1csc(=Nc2ccc(S(=O)(=O)N3CCOCC3)cc2)n1Cc1ccco1,?,21,-5,?,-18
CCn1nc(C)cc1C(=O)OCC(=O)c1ccc(Cl)cc1,2%,-9,1,38%,16
COc1ccc2c(c1)c(=O)c(C(=O)c1ccc(C)cc1)cn2Cc1ccccc1F,nt,nt,nt,nt,-69*
CCC(CC)C(=O)Nc1ccccc1-n1cccc1,38%,2,-3,210%,26
COC(=O)[C@@]1(Cc2ccc(F)cc2)[C@H]2c3cc(C(=O)N4CCCC4)n(CCCNc4ncc(C(F)(F)F)cc4Cl)c3C[C@H]2CN1C(=O)c1ccccc1,2.1µM*,8,-3,?,nt
CC(C)(C)OC(=O)C[C@H]1C/C=C\C[C@H](CC(=O)N(CCO)Cc2ccccc2)C(=O)N2CCC[C@H]2COC1=O,nt,nt,nt,nt,2
CCN(CC)S(=O)(=O)c1ccc2c(c1)N(CC(=O)NCCCN1CCN(c3cc(Cl)ccc3C)CC1)C(=O)CO2,nt,nt,nt,nt,-74*
COc1ccc(C(CC(=O)O)N2Cc3ccccc3C2=O)cc1OC (stereo unspecified),3%,-5,-3,28%,5
O=C(O)C1CCN(C(=O)c2ccccc2Cl)CC1,5%,-18,-4,nt,-4
O=S(=O)(c1cccs1)N1CN(Cc2ccco2)c2nc3ccccc3nc21,?,40*,31*,?,17
N[C@H]1CCN(O)C1=O,nt,2,15,nt,nt
O=C(N/N=C/c1cccnc1)C(O)(c1ccccc1)c1ccccc1,7%,-14,-3,?,68
CCOc1ccc(NC(=O)CN(c2ccc(OC)cc2)S(=O)(=O)c2cccs2)cc1,-6%,nt,nt,-10%,-15
CCOc1cc(/C=N/NC(=O)N/N=C/c2ccc(O)c(OCC)c2)ccc1O,nt,nt,nt,nt,25
Fc1ccc(Nc2nc(Oc3ccccc3F)nc(N3CCCC3)n2)cc1,1.5µM*,-12,7,nt,-32
C=CCn1c(SCC(=O)NC(=O)c2cccn2C)nc2ccccc2c1=O,3.7µM*,1,10,10%,-24
CCC(C)NC(=O)CCC(=O)NNc1nc2ccccc2c2nc(C)nn12 (stereo unspecified),-5%,-8,0,41%,-2
CC1=Nc2cc(C(=O)NCc3ccco3)ccc2Sc2ccc(C)cc21,4.1µM*,-12,-1,1.9µM*,-92*
Cc1ccc(NC(=O)[C@H](CC(C)C)NC(=O)[C@@H]2Cc3ccccc3CN2)cc1,1%,9,18,?,nt
Cc1ccc(F)cc1N=Cc1c(O)c2ccccc2oc1=O,1%,-17,-1,2%,nt
Cc1cc(SCc2cc(=O)[nH]c3ccccc23)nc2ccccc12,1.5µM*,-4,-1,?,-11
CCc1ccc2oc(-c3ccc(OC)cc3)cc(=Nc3cccc(C(=O)O)c3)c2c1,331%,137*,58*,?,27
O=C(NC(Cc1ccccc1)C(=O)O)/C(=C\c1ccco1)NC(=O)c1ccco1 (stereo unspecified),29%,18,19*,-15%,8
Cc1ccc(NC(=O)c2sccc2C)cc1S(=O)(=O)N(C)C,49%,46,28*,31%,79
SMILES,Pf growth 48h,Shiga toxin inh,Cycloheximide cs,Pf growth 96h,HCMV inh
O=C(Nc1ccccc1-c1ccccc1NC(=O)c1ccco1)c1ccco1,10µM*,-5,-3,?,-18
CC1CN(C(=S)SCCN2C(=O)CCC2=O)CC(C)O1 (stereo unspecified),20%,2,-1,?,25
CN(CCC#N)C(=O)CSc1ncnc2sc(-c3ccccc3)cc12,-2%,62*,31*,?,-5
Cc1cc(Nc2cc(Cl)ccc2C)n2nc(-c3ccccc3)nc2n1,nt,nt,nt,nt,-32
CC(C)(O)C1C2OC(=O)C1C1(O)CC3OC34C(=O)OC2C14C (stereo unspecified),4%,nt,nt,-2%,-76*
CSc1ccccc1NC(=O)COc1nsnc1N1CCOCC1,25%,5,1,?,-15
CCN1CCN(c2oc(-c3ccc(COc4ccc(OC)cc4)o3)nc2C#N)CC1,nt,nt,nt,nt,-32
O=C(NCc1ccco1)c1cc2sccc2n1Cc1ccccc1,12µM*,36*,56*,2.1µM*,-11

# Bioassay records: PubChem BioAssay, National Center for Advancing Translational Sciences (NCATS)
